From PubChem BioAssay AID624483 (NMMLSC, 2012)
Hit rate of the full screen: of about 360,000 compounds, about 11,000 (3.1%) were called active. Inconclusive results (about 2%) are left out. The sample as a whole holds a higher share of actives than the screen did. A number with no mark means an inactive call. Cut-off read from the data, not from the text of the source: active = fluorescence intensity above about 16000; inconclusive = no clear call, values can overlap the other calls; inactive = below that.

Assay: counter-screen for toxin protease inhibitors: compound fluorescence, primary screen, artefact control for toxin protease inhibitor project, biochemical, multiplex microsphere, HTS (AID 624483)
Settings: compound autofluorescence counterscreen, microsphere flow cytometry; hits give high values

SMILES | fluorescence intensity
CCOC(=O)c1c(C)n(C)c2ccc(OC)c(NS(=O)(=O)CC)c12 | 2300
Cc1ccc(C(=O)NC2CCN(C(=O)N3CCOCC3)CC2)cc1 | 9950
COc1ccc(C(=O)NCCc2ccc(S(N)(=O)=O)cc2)cc1OC | 17500 (active)
Cc1ccc(-n2nc(N)c3c(=O)oc(N(C)C)nc32)cc1 | 23400 (active)
Cn1c(=O)c(=O)n(C)c2cc(S(=O)(=O)NCCN3CCN(c4ccccc4F)CC3)ccc21 | 5840
CC1(C(=O)NS(=O)(=O)Cc2cccc(Cl)c2)CCN1C(=O)Cc1ccccc1 (stereo unspecified) | 3480
Nn1c(SCC(=O)Nc2nccs2)nnc1-c1ccco1 | 6070
O=C(NCc1ccc2c(c1)OCO2)c1ccc(Cl)s1 | 3620
Cc1nn(-c2ncc(C(F)(F)F)cc2Cl)c(=O)n1-c1ccccc1 | 2340
CC(=O)NN=C(C)c1ccc(NC(=O)C2CC2)cc1 | 3420
Cc1ccc(C)c(NC(=S)NNC(=S)Nc2ccc(C(C)C)cc2)c1 | 3300
CC(C)OC(=O)C(C#N)c1nc2ccccc2nc1N1CCN(Cc2ccccc2)CC1 (stereo unspecified) | 2960
CCCNC(=O)COc1coc(CN2CCN(Cc3ccccc3)CC2)cc1=O | 5680
CN(C)C1CN(Cc2cn(Cc3ccccc3)nn2)S(=O)(=O)C1 (stereo unspecified) | 4320
CCOc1ncccc1C(=O)OCC(=O)N1c2ccccc2CC1C (stereo unspecified) | 3090
C[C@H](NC(=O)CC[C@H]1O[C@@H](n2ccc(=O)[nH]c2=O)[C@H](O)[C@@H]1O)c1cccc2ccccc12 | 5050
O=C(Nc1ccccc1)c1ccc2nsnc2c1 | 16300 (active)
CN1CCN(c2ccc([N+](=O)[O-])c(Sc3nc4ccccc4[nH]3)c2)CC1 | 16500 (active)
COc1cc(NC(=O)CN2C(=O)NC(C)(c3ccc(OC(F)F)cc3)C2=O)cc(OC)c1OC (stereo unspecified) | 3820
COc1ccc(C(=O)CC(=O)c2ccc(C)cc2)c(O)c1 | 4090
COc1ccc(S(=O)(=O)N2CCC(C(=O)N3CCOCC3)CC2)cc1OC | 8730
COc1ccc(C(C#N)=C2C=CC(=NO)c3ccccc32)cc1 | 5680
CO/N=C/c1ccc(N2CCN(C(=O)c3cccc(Cl)c3)CC2)c([N+](=O)[O-])c1 | 22700 (active)
O=C(O)C1CCCN1S(=O)(=O)c1ccc2c(c1)CCC2 (stereo unspecified) | 7810
CN(C)c1nc(N)nc(CSc2ccccn2)n1 | 19900 (active)
CCC(c1nnnn1-c1ccc2c(c1)OCCO2)N1CCN(c2ccc(C(F)(F)F)cn2)CC1 (stereo unspecified) | 5170
